{"source": "PubChem BioAssay AID720584", "about": "(National Center for Advancing Translational Sciences (NCATS), 2013)", "note": "Some of the results follow. Results filed as inconclusive are left out. Values without a mark were called inactive. The source made the active and inactive calls. Calls follow the shape of the dose curve; as a rule, active = well fitted inhibition curve with a large enough effect; inconclusive = small, poorly fitted or top-dose-only effect; inactive = flat fitted curve, though single readings scatter. % is scaled to controls: 0 for no effect and ±100 for the full control effect; potency is read from the fitted curve at half-maximal effect.", "data": [{"tested_on": "Trypanosoma brucei pyruvate kinase (TbPYK)", "assay": "qHTS of Trypanosoma Brucei Inhibitors: Orthogonal Assay for Cherry-picked Compounds; also: nearly all actives have a fitted effect of over 75% in size", "conditions": "recombinant TbPYK, ADP-Glo luminescence, 60 min; series mostly up to 76.9 µM; activity change, negative = inhibition: at the top concentration", "source_text": "Members of the Trypanosomatidae family of parasitic protozoans cause a spectrum of diseases throughout the tropical and subtropical world. Sleeping sickness, caused by two subspecies of Trypanosoma brucei, is endemic to areas of sub-Saharan Africa, while Chagas' disease, a manifestation of Trypanosoma cruzi infection, is prevalent throughout Central and South America. In addition, many species of Leishmania are responsible for a range of cutaneous and visceral diseases, causing ulcers, destructive lesions and kalaazar, a lethal infection of the viscera. These diseases cause severe public health and economic burdens on populations that are often already caught in a tragic cycle of poverty, poor nutrition and disease. Collectively, parasites of the trypanosomatid family infect 30 million people worldwide (~500 million live in endemic areas), and account for ~130K deaths annually. Existing treatments have developed little in the past 50 years, and suffer from toxicity, poor efficacy and resistance; the goal of this project is to develop lead drugs that will be suitable for entry into pre-clinical trials. […] Glycolysis in axenically cultured T. cruzi, representing the intracellular pathogenic stage, is also essential for these parasites. {Engel, 1987} This project aims to discover and optimize selective inhibitors of the glycolytic enzyme pyruvate kinase (PYK) from Trypanosoma brucei, the parasite that causes sleeping sickness. […] Trypanosomatid PYKs show significant differences from their human counterparts including only 47-50% sequence identity and different allosteric and activation properties.{Callens, 1992} To this end, a qHTS was done against the MLSMR to discover inhibitors. To confirm activity of the cherrypicked compounds, an orthogonal assay was developed. While the primary qHTS provides a luminescence-based detection of TbPyK by measuring ATP production, the orthogonal assay will measure the amount of ADP substrate remaining. Decrease in activity signal indicative of inhibition of T. brucei proliferation is the desired outcome for this assay. NIH Molecular Libraries Probe Production Network [MLPCN] NIH Chemical Genomics Center [NCGC] Grant: MH095452 PI Name: Malcolm Walkinshaw, University of Edinburgh\nBriefly, 2 uL of substrate/TbPYK buffer (all columns but column 4) are dispensed into Greiner white solid-bottom 1536-well assay plates. Column 4 gets just buffer without enzyme. Compounds are then transferred via Kalypsys pin tool equipped with 1536-pin array (10 nL slotted pins, V&P Scientific, San Diego, CA). Following addition of compound, 1 uL of ADP (130 uM final concentration, columns 1-48) is added to initiate the reaction. The plates are then incubated at room temperature for 60 minutes. ADP-Glo (Promega) reagent I is added (2.5 uL) and plates incubated for 10 minutes. ADP-Glo reagent II is then added (5 uL), followed by a 10 minute room temperature incubation, before being transferred to a ViewLux high-throughput CCD imager (PerkinElmer), wherein single end-point measurements of luminescence are acquired using a clear filter. All reagents are diluted in an assay buffer consisting of 50 mM TEA (pH 7.2), 100 mM KCl, 10 mM MgCl2, 0.05% BSA and 0.01% Tween-20.", "units": {"activity change, negative = inhibition": "%"}, "values": [{"smiles": "O=C(Nc1ccc(S(=O)(=O)N2CCOCC2)cc1)c1ccc2ncsc2c1", "Potency": "15.8 µM (active)"}, {"smiles": "O=C1C=CC(=O)N1c1ccc(N2CCCCC2)cc1", "Potency": "3.55 µM (active)"}, {"smiles": "Oc1c(CN2CCOCC2)ccc(CN2CCOCC2)c1O", "Potency": "7.08 µM (active)"}, {"smiles": "Cc1nc2ccc(S(=O)(=O)NCC(=O)O)cc2s1", "Potency": "11.2 µM (active)"}, {"smiles": "CC(=O)N1CC[n+]2c(-c3ccc([N+](=O)[O-])cc3)csc21", "Potency": "1.78 µM (active)"}, {"smiles": "O=C(CCCCCn1c(=S)[nH]c2ccsc2c1=O)NC1CCCCC1", "Potency": "14.1 µM (active)"}, {"smiles": "O=C(COC(=O)c1ccccc1)c1ccc2c(c1)OCCO2", "activity change, negative = inhibition": 0.431}, {"smiles": "Cc1cc(C#N)c(SCC(N)=O)nc1-c1ccc(F)cc1", "Potency": "5.01 µM (active)"}, {"smiles": "Cc1ccc(NC(=O)c2cc(-c3ccc(C)o3)nc3ccccc23)nc1", "Potency": "35.5 µM (active)"}, {"smiles": "Cc1ccc(C)c2c1cc(C)c1nnc(SCC(=O)Nc3cccc(C(=O)O)c3)n12", "Potency": "1 µM (active)"}, {"smiles": "c1ccc(-c2nnc3n2NC(c2ccc4c(c2)OCO4)S3)cc1", "note": "(stereo unspecified)", "Potency": "0.141 µM (active)"}, {"smiles": "O=C(CSc1ccc(-c2ccco2)nn1)Nc1cccc(F)c1", "Potency": "31.6 µM (active)"}, {"smiles": "Cc1c(C)c(C)c(S(=O)(=O)N2CCC3(CC2)OCCO3)c(C)c1C", "activity change, negative = inhibition": -2.02}, {"smiles": "COCCNC(=O)Nc1ccc2nc(-c3ccco3)c(-c3ccco3)nc2c1", "Potency": "8.91 µM (active)"}, {"smiles": "O=c1[nH]c2ccccc2n2c(-c3ccccc3)nnc12", "Potency": "0.1 µM (active)"}, {"smiles": "O=C(CSc1nnc(-c2ccco2)n1CC1CCCO1)c1ccccc1", "note": "(stereo unspecified)", "Potency": "35.5 µM (active)"}, {"smiles": "Cc1cccc(-n2c(N)c(C(=O)N3CCN(C)CC3)sc2=S)c1", "Potency": "5.01 µM (active)"}, {"smiles": "Cc1cc(C2=NNC(=Nc3ccc(S(=O)(=O)N4CCOCC4)cc3)SC2)c(C)n1CC1CCCO1", "note": "(stereo unspecified)", "Potency": "15.8 µM (active)"}, {"smiles": "NC(=O)c1c(Nc2nc3c(F)cccc3s2)sc2c1CCCC2", "Potency": "8.91 µM (active)"}, {"smiles": "COc1ccc(Cc2nnc(NS(=O)(=O)Cc3ccccc3)s2)cc1", "activity change, negative = inhibition": -11.1}, {"smiles": "COc1cccc(C(=O)c2cc3ccc(O)cc3oc2=O)c1", "activity change, negative = inhibition": -2.74}, {"smiles": "O=C(CN1CCN(c2ccc(O)cc2)CC1)Nc1cc(S(=O)(=O)N2CCOCC2)ccc1Cl", "Potency": "12.6 µM (active)"}, {"smiles": "COc1cccc(C(=O)Nc2ccc(N3CCCC3)cc2)c1", "activity change, negative = inhibition": -6.36}, {"smiles": "COc1cc(C2CC(=O)N3CN(Cc4ccccc4)CSC3=C2C#N)ccc1OCc1ccccc1", "note": "(stereo unspecified)", "Potency": "0.447 µM (active)"}, {"smiles": "C=CCn1c(=S)[nH]c2scc(-c3ccco3)c2c1=O", "Potency": "17.8 µM (active)"}, {"smiles": "CSc1c(SCc2ccccc2)cnn(Cc2ccccc2)c1=O", "Potency": "14.1 µM (active)"}, {"smiles": "Cc1nonc1C(=O)N/N=C/c1ccc(O)cc1", "activity change, negative = inhibition": 13.7}, {"smiles": "COC(=O)/C=C\\C(=O)Nc1cccc([N+](=O)[O-])c1", "Potency": "17.8 µM (active)"}, {"smiles": "Cc1ccc(/C=C/C(=O)Nc2ccc([N+](=O)[O-])c(NC(=O)/C=C/c3ccc(C)o3)c2)o1", "Potency": "20 µM (active)"}, {"smiles": "CN(c1ccccc1)S(=O)(=O)c1cccc(NC(=O)Cc2ccc(Cl)cc2)c1", "Potency": "12.6 µM (active)"}, {"smiles": "N#Cc1c(N2CCCCC2)nc(N)c2c(N)nc(SCC(=O)O)cc12", "Potency": "35.5 µM (active)"}]}]}
